Records with an inconclusive call do not appear. The source made the active and inactive calls. Unless noted, the call rests on the fitted dose curve; in most records, active means well fitted curve in the direction sought with a large enough effect; inconclusive means small, poorly fitted or top-dose-only effect, or another doubt; inactive means no such curve, though single readings can be large; an effect the other way counts as inactive or inconclusive.
tested on: not listed separately; assay: qHTS assay for environmental chemicals that activate the Aryl hydrocarbon Receptor (AhR) signaling pathway (AID 651777); conditions: 1A2-DRE human hepatoma cells, luciferase, 24 h; stronger effect = higher value; further: % of control where 0% means no effect; nearly all actives have a fitted effect of over 15% in size
Method in brief: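 AhR activation is scored as a rise in luciferase from a stable DRE–CYP1A2 promoter construct in human hepatoma cells. Treatment lasts 24 hr at 37 C; detection uses One-Glo after 30 min at room temperature.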

SMILES | activation
Cc1occc(=O)c1O | 0.287% (inactive)
CC1=CC(=O)CC(C)(C)C1(O)/C=C/C(C)=C\C(=O)O (stereo not given) | -0.944% (inactive)
COS(C)(=O)=O | -0.488% (inactive)

biological target: Peroxisome proliferator-activated receptor alpha (Homo sapiens) (UniProt Q07869); assay: qHTS assay for small molecule agonists of the peroxisome proliferator-activated receptor alpha (PPARalpha) signaling pathway (AID 651778); conditions: PathHunter PPARalpha complementation, chemiluminescence, 6 h; stronger effect = higher value; further: % of control where 0% means no effect
Method in brief: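 Chemiluminescence from complemented enzyme reported PPARalpha activation in cells after 6 hr of compound treatment at 37 C. The detection reagent was incubated for 60 min at room temperature, and compounds were scored as agonists.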

Chain of Peroxisome proliferator-activated receptor alpha (Homo sapiens) (Q07869 whole entry, looked up): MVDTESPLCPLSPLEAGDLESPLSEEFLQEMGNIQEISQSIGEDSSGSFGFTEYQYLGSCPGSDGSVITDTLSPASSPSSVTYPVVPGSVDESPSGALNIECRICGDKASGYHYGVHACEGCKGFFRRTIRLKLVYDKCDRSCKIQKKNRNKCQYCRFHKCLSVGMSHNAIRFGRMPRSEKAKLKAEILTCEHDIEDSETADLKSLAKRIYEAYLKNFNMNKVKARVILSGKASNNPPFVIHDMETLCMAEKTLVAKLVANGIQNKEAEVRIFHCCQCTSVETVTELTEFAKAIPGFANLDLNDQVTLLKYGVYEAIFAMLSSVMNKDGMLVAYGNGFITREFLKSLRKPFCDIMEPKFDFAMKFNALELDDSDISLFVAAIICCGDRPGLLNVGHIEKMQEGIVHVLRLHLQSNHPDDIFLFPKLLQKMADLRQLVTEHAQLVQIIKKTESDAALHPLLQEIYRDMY

SMILES | max response
Cc1occc(=O)c1O | -2.16% (inactive)
CC1=CC(=O)CC(C)(C)C1(O)/C=C/C(C)=C\C(=O)O (stereo not given) | 6.6% (inactive)
COS(C)(=O)=O | 5.12% (inactive)

biological target: Nuclear receptor ROR-gamma (Homo sapiens) (UniProt P51449); assay: qHTS assay for small molecule antagonists of the retinoid-related orphan receptor gamma (ROR-gamma) signaling pathway (AID 651802); conditions: ROR-gamma antagonist cell reporter assay; series mostly up to 92.2 µM; further: on the % scale 0 is the no-effect control and ±100 the full control effect; nearly all actives have a fitted effect of over 60% in size
Method in brief: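 CHO cells carrying TET-inducible ROR-gamma and an ROR response element–luciferase reporter were exposed to compound, then induced with doxycycline. After 16hr at 37C, luminescence was read; lower signal indicates antagonism.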

Chain of Nuclear receptor ROR-gamma (Homo sapiens) (P51449 whole entry, looked up): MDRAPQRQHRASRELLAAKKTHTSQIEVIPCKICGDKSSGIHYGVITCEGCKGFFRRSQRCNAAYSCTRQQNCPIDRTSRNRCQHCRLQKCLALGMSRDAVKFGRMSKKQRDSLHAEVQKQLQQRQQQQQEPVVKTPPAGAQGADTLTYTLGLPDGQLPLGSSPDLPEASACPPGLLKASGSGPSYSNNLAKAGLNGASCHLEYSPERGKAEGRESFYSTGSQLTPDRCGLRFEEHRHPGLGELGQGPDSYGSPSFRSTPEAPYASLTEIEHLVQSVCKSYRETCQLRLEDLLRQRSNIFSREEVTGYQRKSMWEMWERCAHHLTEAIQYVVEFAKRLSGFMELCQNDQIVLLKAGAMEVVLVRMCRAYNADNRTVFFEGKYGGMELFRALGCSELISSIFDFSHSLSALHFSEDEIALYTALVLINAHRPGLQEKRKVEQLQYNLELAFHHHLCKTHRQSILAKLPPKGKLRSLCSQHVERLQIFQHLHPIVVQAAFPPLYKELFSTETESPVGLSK

SMILES | outcome
Cc1occc(=O)c1O | inactive
CC1=CC(=O)CC(C)(C)C1(O)/C=C/C(C)=C\C(=O)O (stereo not given) | inactive
COS(C)(=O)=O | inactive

tested on: not listed separately; assay: qHTS assay for small molecule agonists of the antioxidant response element (ARE) signaling pathway measured by Nrf2-dependant transcriptional activity (AID 720636; active means well fitted curve in the direction sought with a large enough effect in the repeat runs; an effect the other way counts as inactive or inconclusive;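 further: HepG2 cells with an ARE-driven luciferase reporter; % of control where 0% means no effect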); conditions: ARE-luc HepG2, Nrf2 luciferase reporter, 16 h; series mostly up to 92.4 µM
Method in brief: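 First, ARE-luc HepG2 cells attached for 6 hr at 37 C in 1% dialyzed FBS medium. Next, compound or DMSO was added and incubated 16 hr. Finally, ONE-Glo reagent was added and luminescence measured after 30 min.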

SMILES | outcome
Cc1occc(=O)c1O | inactive
CC1=CC(=O)CC(C)(C)C1(O)/C=C/C(C)=C\C(=O)O (stereo not given) | inactive
COS(C)(=O)=O | inactive

tested on: not listed separately; assay: qHTS assay for small molecule antagonists of the retinoid-related orphan receptor gamma (ROR-gamma) signaling pathway - cell viability counter screen (AID 720652; active means well fitted curve in the direction sought with a large enough effect in the repeat runs; an effect the other way counts as inactive or inconclusive;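 further: compound exposure lasted 16 hr before ATP read; on the % scale 0 is the no-effect control and ±100 the full control effect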); conditions: RORgamma reporter cell line viability counter screen; series mostly up to 92.2 µM
Method in brief: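 Counter screen in CHO cells carrying TET-inducible ROR-gamma and an ROR response element-luciferase reporter; cells plated 5 hr, compound pinned, doxycycline added, then 16 hr at 37 C. Viability read as intracellular ATP by CellTiter-Glo luminescence.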

SMILES | outcome
Cc1occc(=O)c1O | inactive
CC1=CC(=O)CC(C)(C)C1(O)/C=C/C(C)=C\C(=O)O (stereo not given) | inactive
COS(C)(=O)=O | inactive

tested on: not listed separately; assay: qHTS assay for small molecule agonists of the antioxidant response element (ARE) signaling pathway measured by Nrf2-dependant transcriptional activity - cell viability counter screen (AID 720653; active means well fitted curve in the direction sought with a large enough effect in the repeat runs; an effect the other way counts as inactive or inconclusive; further: on the % scale 0 is the no-effect control and ±100 the full control effect); conditions: ARE-bla HepG2 viability, CellTiter-Glo ATP luminescence, 16 h; stronger effect = lower value
Method in brief: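 Cytotoxicity counter screen: intracellular ATP quantified by CellTiter-Glo luminescence in the same ARE-bla HepG2 plates, after 16 h compound exposure and a 2 h beta-lactamase substrate step.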

SMILES | max response
Cc1occc(=O)c1O | 5.21% (inactive)
CC1=CC(=O)CC(C)(C)C1(O)/C=C/C(C)=C\C(=O)O (stereo not given) | 6.26% (inactive)
COS(C)(=O)=O | -2.28% (inactive)

tested on: not listed separately; assay: qHTS assay for cell viability of HEK293 cells (AID 743288); conditions: ATP luminescence (CellTiter-Glo), 18 h, stronger effect = lower value; further: on the % scale 0 is the no-effect control and ±100 the full control effect; nearly all actives have a fitted effect of over 50% in size
Method in brief: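 HEK293 parental, 2,000 cells/well; ≥5 h pre-incubation 37 C; pintool compound addition; 18 h, 37 C; CellTiter-Glo 30 min RT; luminescence read.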

SMILES | max response
Cc1occc(=O)c1O | 0.312% (inactive)
CC1=CC(=O)CC(C)(C)C1(O)/C=C/C(C)=C\C(=O)O (stereo not given) | 11% (inactive)
COS(C)(=O)=O | 1.66% (inactive)

tested on: not listed separately; assay: qHTS assay for cell viability of the p53RE-bla HCT-116 cell line (AID 743292); conditions: p53RE-bla HCT-116 viability, ATP luminescence, 16 h; series mostly up to 95 µM; further: on the % scale 0 is the no-effect control and ±100 the full control effect; nearly all actives have a fitted effect of over 55% in size
Method in brief: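 Quantitative high-throughput format: compounds in DMSO were pinned onto p53RE-bla HCT-116 cells (4,000/well) and incubated 16 h at 37 C. Total intracellular ATP, read by CellTiter-Glo luminescence, reflects viable cell number.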

SMILES | outcome
Cc1occc(=O)c1O | inactive
CC1=CC(=O)CC(C)(C)C1(O)/C=C/C(C)=C\C(=O)O (stereo not given) | inactive
COS(C)(=O)=O | inactive

biological target: Nuclear receptor subfamily 1 group I member 2 (Rattus norvegicus) (UniProt Q9R1A7); assay: qHTS assay for small molecule activators of the rat pregnane X receptor (rPXR) signaling pathway (AID 651751; call rule not given here; further: 0% is about no effect); conditions: rPXR reporter cells, luciferase (One-Glo), 24 h
Sequence (Q9R1A7 whole entry, looked up): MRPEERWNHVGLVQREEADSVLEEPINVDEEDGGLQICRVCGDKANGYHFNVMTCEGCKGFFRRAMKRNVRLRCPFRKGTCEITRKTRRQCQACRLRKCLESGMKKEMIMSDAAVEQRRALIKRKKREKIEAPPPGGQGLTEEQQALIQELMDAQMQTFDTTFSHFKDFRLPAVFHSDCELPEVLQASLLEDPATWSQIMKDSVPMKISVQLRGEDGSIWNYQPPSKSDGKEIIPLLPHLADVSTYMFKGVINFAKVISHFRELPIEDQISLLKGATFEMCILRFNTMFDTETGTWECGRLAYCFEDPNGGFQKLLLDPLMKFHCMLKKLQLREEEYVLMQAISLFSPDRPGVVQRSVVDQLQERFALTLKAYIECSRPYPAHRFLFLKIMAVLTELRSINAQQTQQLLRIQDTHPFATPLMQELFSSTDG

SMILES | max response
Cc1occc(=O)c1O | 3.86% (inactive)
CC1=CC(=O)CC(C)(C)C1(O)/C=C/C(C)=C\C(=O)O (stereo not given) | -0.742% (inactive)
COS(C)(=O)=O | 0.398% (inactive)

tested on: not listed separately; assay: qHTS assay for small molecule activators of the human pregnane X receptor (PXR) signaling pathway (AID 720659; call rule not given here; further: 0% is about no effect); conditions: DPX-2 HepG2 CYP3A4-luciferase, 24 h; series mostly up to 92.3 µM

SMILES | outcome
Cc1occc(=O)c1O | inactive
CC1=CC(=O)CC(C)(C)C1(O)/C=C/C(C)=C\C(=O)O (stereo not given) | inactive
COS(C)(=O)=O | inactive

Reference: PubChem BioAssay (NCATS)
